The panel holds about 83,000 compounds, 20% with a hit somewhere; the sample as a whole holds those more often.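 How to read the values: 0–100, growth inhibition (40 = 60% inhibited); 0, no net growth; -100 to 0, cell death (-40 = 40% of starting cells died; -100 = all dead).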 Values without a mark were called inactive. Active and inactive are the calls of the source. Rule for the calls: active = growth percent below 10; inactive = the rest.
What was measured:
Assay in all cases: NCI-60 one-dose screen, 48 h (100 = growth as untreated, 0 = no growth, -100 = all killed)
Details in all cases: 10 µM unless noted
HCT-15 colon = test system: HCT-15 colon
HT29 colon = test system: HT29 colon
SNB-75 CNS = test system: SNB-75 CNS
SNB-19 CNS = test system: SNB-19 CNS
U251 CNS = test system: U251 CNS
PC-3 prostate = test system: PC-3 prostate
SK-MEL-5 melanoma = test system: SK-MEL-5 melanoma
UACC-62 melanoma = test system: UACC-62 melanoma
LOX IMVI melanoma = test system: LOX IMVI melanoma
SK-MEL-28 melanoma = test system: SK-MEL-28 melanoma

Row | Structure (SMILES) | growth (HCT-15 colon) | growth (HT29 colon) | growth (SNB-75 CNS) | growth (SNB-19 CNS) | growth (U251 CNS) | growth (PC-3 prostate) | growth (SK-MEL-5 melanoma) | growth (UACC-62 melanoma) | growth (LOX IMVI melanoma) | growth (SK-MEL-28 melanoma)
1 | Cc1cccc[n+]1CCC[n+]1ccccc1C | 96.7% | 94.1% | 103% | 111% | 101% | 95.4% | 101% | 109% | 96.9% | 103%
2 | O=C(COc1ccc(Cl)cc1)N1CCN(Cc2ccc3c(c2)OCO3)CC1 | 96.8% | 112% | 102% | 95.6% | 94.3% | 90.3% | 97.7% | 81.8% | 89.5% | 116%
3 | O=S(=O)(CCN1CCOCC1)Nc1cc(-c2ccc3ncnc(Nc4ccc(F)c(Cl)c4)c3c2)cnc1Cl | 16.2% | 14.6% | -20.7% (active) | 5.93% (active) | 13.5% | 13.4% | -5.68% (active) | -16.4% (active) | 4.23% (active) | 2.15% (active)
4 | CC1CCC(C(C)C)C(NN)C1 (stereo not given) | 104% | 77.1% | 103% | 106% | 96.3% | 93.9% | 102% | 96.7% | 103% | 111%
5 | COc1cc2c(/C=C3/C(=O)Nc4ccc(O)cc43)c(Cl)n(Cc3cc(OC)c(OC)c(OC)c3)c2cc1C | 38.1% | 10.4% | 32.2% | 20.2% | 32.2% | 11.3% | -64.5% (active) | 36.6% | 39.7% | 45.2%
6 | COc1ccc2c(c1)OC(N)=C(C#N)C2c1ccc(F)c(F)c1 (stereo not given) | 29.6% | 3.2% (active) | 9.47% (active) | 28.7% | 31% | 24.2% | 24.2% | 38.1% | 54.2% | 68.2%
7 | COc1ccc(-c2ccc(NC(=O)Nc3cccc(C(F)(F)F)c3)c(C)n2)cc1 | 40.9% | 47.7% | 77.6% | 67.8% | 50.2% | 24.4% | 41.6% | 63.9% | 47.7% | 69.3%
8 | Nc1ncc(-c2ccc3ncnc(Nc4ccc(F)c(Cl)c4)c3c2)cn1 | 45.9% | 32.8% | -12.6% (active) | 90.5% | -14.8% (active) | 64.5% | 95.8% | 103% | 35.6% | 102%
9 | COc1ccc(/C=C/C(=O)c2ccc(Oc3ncnc4ccccc34)cc2)cc1OC | 24.3% | 27.4% | 74.8% | 64.9% | 50.9% | 82.1% | 72.5% | 76.9% | 13.8% | 104%
10 | C=C1C(=O)O[C@H]2[C@H]1CC/C(COC(=O)n1ccnc1C)=C\CC[C@@]1(C)O[C@@H]21 | 93.6% | 95.4% | 93.2% | 95.3% | 95.1% | 97.2% | 106% | 98.6% | 95% | 100%
11 | COc1cccc(-c2nc3sccn3c2-c2ccnc(NCCNC(=O)c3ccccc3)n2)c1 | 81.9% | 53.5% | 92.6% | 110% | 102% | 79.7% | 55.3% | 24.6% | 54.7% | 64.2%

From PubChem BioAssay (NCI)
